Laboratory results as given in PubChem BioAssay AID449762 (Southern Research Specialized Biocontainment Screening …, 2010).
Several values for one entry are separate records, joined by “and”; a condition that tells them apart may be missing. Identical values can stand only once. The campaign covered roughly 330,000 compounds. About 1,900 (0.58%) were called active. Inconclusive results (about 4%) are left out. No stated cut-off is given here; in the data, inconclusive means inhibition above about 70% without an active follow-up result; inactive means below that. Not all results are given here. Results with a measured potency or affinity are listed apart.

Test: M. tuberculosis growth inhibition, HTS (AID 449762);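 further: bacterial growth assessed after seven days of incubation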
Conditions: M. tuberculosis H37Rv growth inhibition, 7H9 media; at 25 µM; active compounds read high

SMILES	inhibition
CC12CCC(=O)N1C(C(=O)N1CCN(c3ccc(C(F)(F)F)cc3[N+](=O)[O-])CC1)CS2 (stereo not given)	4.09% (inactive)
CC1(c2nnc(-c3ccccc3)o2)CC(c2ccncc2)=NO1 (stereo not given)	10.1% (inactive)
CC1(c2nnc(-c3ccccc3)o2)CC(c2ccccc2)=NO1 (stereo not given)	4.65% (inactive)
Cc1nc(C)c(-c2csc(Nc3ccccn3)n2)s1	5.67% (inactive)
O=S(=O)(c1cccc2cccnc12)N1CCN(c2ccccn2)CC1	-2.85% (inactive)
COc1ccc(S(=O)(=O)N2CCN(CC(=O)Nc3ccccc3OC)CC2)cc1	5.95% (inactive)
FC(F)Oc1ccc(NC(=S)Nn2cnnc2)cc1	-3% (inactive)
COc1ccc(CNC(=O)C[C@H]2C(=O)N(c3ccccc3)C[C@@H]2Cc2ccccc2)cc1	0.74% (inactive)
CC1Cc2ccccc2N1C(=O)CSc1nc2ccccc2n1CC(=O)N1CCOCC1 (stereo not given)	7.22% (inactive)
C=CCNC(=O)c1onc(CSc2ccc(Cl)cc2)c1C(=O)NCC=C	27.7% (inactive)
C=CCNC(=O)c1onc(CSc2ccc(OC)cc2)c1C(=O)O	4.85% (inactive)
CCN(CC)S(=O)(=O)c1ccc(N2CCCC2)c(NC(=O)C2=COCCO2)c1	-7.17% (inactive)
Cn1c(CSCc2ccc(F)cc2)n[nH]c1=S	-6.48% (inactive)
FC(F)(F)c1cccc(-c2cc(C3CCNCC3)[nH]n2)c1	6.36% (inactive)
COC(=O)CCN1CCC(c2cc(-c3cccc(C(F)(F)F)c3)n[nH]2)CC1	5.38% (inactive)
O=C(CC1C(=O)NCCN1Cc1ccc(F)cc1)NCCCn1cccn1 (stereo not given)	-1% (inactive)
O=S(=O)(NCCc1cn2ccccc2n1)c1ccc2c(c1)OCCO2	-2.59% (inactive)
Cc1c(C(=O)NCc2ccc(S(N)(=O)=O)cc2)oc2ccc(Cl)cc12	-4.55% (inactive)
COc1cc2nc(Nc3ccc(F)cc3)nc(N)c2cc1OC	23.2% (inactive)
COc1cc2nc(N3CCNCC3)nc(N)c2cc1OC	-16.4% (inactive)
COc1cc2nc(N3CCN(C(=O)c4ccco4)CC3)nc(N)c2cc1OC	-7.62% (inactive) and 1.49% (inactive)
COc1cc2nc(Nc3cccc(F)c3)nc(N)c2cc1OC	34.9% (inactive)
CCn1c(O)c(N=Nc2cccc(S(=O)(=O)N3CCOCC3)c2)c(=O)n(CC)c1=S	-2.11% (inactive)

SMILES	inhibition
O=C(Nc1cccc(C(=O)N2CCCc3ccccc32)c1)c1ccccc1	6.88% (inactive)
COc1ccccc1C(=O)NC(=O)Nc1c(C)cc(C)cc1C	1.95% (inactive)
COc1ccc(-c2nc(-c3ccncc3)no2)c(OC)c1	4.47% (inactive)
COc1ccc(S(=O)(=O)N2CCC(c3cc(-c4cccc5ccccc45)n[nH]3)CC2)cc1	66.5% (inactive)
COc1cccc(NS(=O)(=O)c2nc3nc(C)cc(C)n3n2)c1	-2.88% (inactive)
COc1ccc(S(=O)(=O)Nc2c(F)cccc2F)cc1	6.44% (inactive)
COc1ccc(CNS(=O)(=O)c2cc3c4c(c2)C(C)C(=O)N4CCC3)cc1 (stereo not given)	-1.95% (inactive)
COc1ccc(CCC(=O)NCCS(=O)(=O)N2CCN(c3ccccc3F)CC2)cc1	9.75% (inactive)
CN1CCCN(C(=O)c2cccc(Br)c2)CC1	-4.86% (inactive)
c1ccc(-c2nnc(-c3ccccn3)c(-c3ccccn3)n2)nc1	0.73% (inactive)
CC(C)Nc1nc(-c2ccccn2)nc(-c2ccccc2)c1C#N	-1.18% (inactive)
c1ccc(-c2ccccn2)nc1	11.8% (inactive)
c1ccc(-c2nc(-c3ccccn3)nc(-c3ccccn3)n2)nc1	14.8% (inactive)
O=C(NCC(c1cccnc1)N1CCN(c2ccc(F)cc2)CC1)Oc1ccccc1 (stereo not given)	-8.33% (inactive)
CCc1cccc(NC(=O)CCCN2C(=O)NC(C)(C)C2=O)c1	-11.7% (inactive)
C[C@@H]1CCCCCCCCC(=O)OCCN(C(=O)OC(C)(C)C)[C@H](C)CCCCCCCCC(=O)OCCN1C(=O)OC(C)(C)C	3.06% (inactive)
C[C@@H]1CCCCCCCCC(=O)OCCN(C(=O)OC(C)(C)C)[C@H](C)CCCCCCCCC(=O)OCCN(C(=O)OC(C)(C)C)[C@H](C)CCCCCCCCC(=O)OCCN(C(=O)OC(C)(C)C)[C@H](C)CCCCCCCCC(=O)OCCN1C(=O)OC(C)(C)C	-0.93% (inactive)
COc1ccc(N2CCN(C(=O)CCNS(=O)(=O)c3ccc(C)cc3)CC2)cc1	-1.98% (inactive)
C[C@H](NC(=O)N1CCn2c1nc1ccccc12)C(=O)N1CCCCC1	-4.78% (inactive)
CN(CCOc1ccccc1)C(=O)C1CCC(=O)N(CCCN2CCOCC2)C1 (stereo not given)	14.5% (inactive)
Nc1nc2ccccc2n1CCOc1ccc(Cl)cc1	9.81% (inactive)
Nc1nc2ccccc2n1CCOc1ccc(F)cc1	41.5% (inactive)
CN(C)S(=O)(=O)c1cc(NC(=O)CN2CCN(c3ccccc3)CC2)ccc1Cl	1.87% (inactive)

SMILES	inhibition
CN=C1NN=C(c2cc(C)n(-c3c(C)n(C)n(-c4ccccc4)c3=O)c2C)CS1	10.5% (inactive)
CCN=C1NN=C(c2c[nH]c3ccccc23)CS1	0.3% (inactive)
c1ccc2c(C3=NNC(=NC4CC4)SC3)c[nH]c2c1	-4.02% (inactive)
Cc1cc(C2=NNC(=NC3CC3)SC2)c(C)n1-c1c(C)n(C)n(-c2ccccc2)c1=O	0.5% (inactive)
COc1ccc(CC(=O)Nc2ccc(C#N)c(Cl)c2)cc1S(=O)(=O)N1CCOCC1	3.7% (inactive)
COc1ccnc(Oc2ccc(F)cc2)c1C(=O)N/C=N/OCc1cccc(F)c1	24.6% (inactive)
C=C(C)CSc1nnc2n(C)c(=O)c3c4c(sc3n12)CCC4	4.7% (inactive)
NC(=O)CSc1nc(N)c2c3c(sc2n1)CCCCC3	42.6% (inactive)
Cc1nc(N2CCN(C(=O)c3cnccn3)CC2)c2c3c(sc2n1)CC(C(C)(C)C)CC3 (stereo not given)	-2.07% (inactive)
CC(=O)N1CCN(c2nc(C)nc3sc4c(c23)CCC(C)C4)CC1 (stereo not given)	-0.41% (inactive)
CC(C)(C)C1CCc2c(sc3nc(SCC(=O)O)nc(N)c23)C1 (stereo not given)	6.02% (inactive)
CCCSc1nnc2n(C)c(=O)c3c4c(sc3n12)CCC4	9.4% (inactive)
CC(C)(C)[C@H]1COC(=O)[C@@H](Cc2ccc(F)cc2)C/C=C\C[C@@H](CC(=O)N[C@@H](CO)Cc2ccccc2)C(=O)N1	-8.38% (inactive)
Cc1cc(OCC(=O)NCCCN2CCOCC2)c2c(C)cc(=O)oc2c1	3.65% (inactive)
O=C(Cc1c(Cl)cccc1Cl)N1CCN(Cc2ccccc2)CC1	7.3% (inactive)
C/C(=N\NC(=O)c1ccc(Cn2cc(Br)cn2)o1)c1cccc(NC(=O)C(C)(C)C)c1	-8.27% (inactive)
COc1cccc(CN(C)CC(=O)Nc2ccccc2C(=O)Nc2ccccc2)c1OC	-3.55% (inactive)
CN(CC(=O)Nc1ccc(F)cc1)C(=O)COC(=O)c1cc(S(=O)(=O)N(C)C)ccc1N1CCCC1	0.17% (inactive)
CCc1ccc2[nH]c(C(=O)Nc3ccc(C)c(F)c3)cc2c1	6.38% (inactive)
Cc1cc(C)c2cc(C(=O)Nc3ccc4c(c3)OCO4)[nH]c2c1	-1.94% (inactive)
Cc1cccc(NC(=O)C2CCN(S(=O)(=O)c3c(C)noc3C)CC2)c1	8.96% (inactive)
c1cc[n+](CCC[n+]2ccccc2)cc1	1.9% (inactive)
c1cc[n+](CCCC[n+]2ccccc2)cc1	-7% (inactive)

SMILES	inhibition
O=C(Nc1ccc(F)cc1)c1cnc(-c2ccccc2)nc1-c1ccccc1	-11.2% (inactive)
CCCOc1ccc2[nH]c(C(=O)N/N=C/c3cc(OC)c(OC)c(OC)c3)cc2c1	4.27% (inactive)
CCOc1ccc(CCNC(=O)Cc2ccc(NC3=NC4CS(=O)(=O)CC4S3)cc2)cc1 (stereo not given)	-10.9% (inactive)
COCCn1c(=NC(=O)CSC(C)=O)sc2cc(OC)ccc21	-1.47% (inactive)
CS(=O)(=O)c1ccc(C(=O)NCc2ccccc2F)cc1	-1.2% (inactive)
CS(=O)(=O)c1ccc(C(=O)NC(Cc2ccccc2)c2ccccc2)cc1 (stereo not given)	-2.61% (inactive)
Cn1cc(C(=O)N2CCCCC2)c2ccccc21	5.24% (inactive)
CCCCC[C@@H]1C=C(C(=O)O)[C@H](c2cccc(C)c2)N1S(=O)(=O)c1ccc(C)cc1	9.09% (inactive)
S=C(NCCNC(=S)Nc1ccccc1)Nc1ccccc1	-0.85% (inactive)
COc1ccc(C(CNc2nc(-c3cccnc3)nc3ccccc23)N(C)C)cc1 (stereo not given)	-3.31% (inactive)
COC(=O)C1=C(C)N(C)C(=S)NC1c1c(OC)ccc2ccccc12 (stereo not given)	8.17% (inactive)
O=C1NCN(c2ccccc2)C12CCNCC2	-2.9% (inactive)
O=C1NCN(c2ccccc2)C12CCN(c1nnnn1-c1ccccc1)CC2	-2.38% (inactive)
COc1ccc(S(=O)(=O)N(C)CC(=O)NC2CCCC2)cc1OC	-0.73% (inactive)
Cc1ccc(-c2ccccc2NC(=O)C2C3C=CC(C3)C2C(=O)O)o1 (stereo not given)	3.02% (inactive)
CC(=O)Nc1cccc(NC(=O)C2C3C=CC(C3)C2C(=O)O)c1 (stereo not given)	1.17% (inactive)
CCCCOc1ccc(C(=O)N2CCN(c3ccc(N4CCOCC4)nn3)CC2)cc1	37.3% (inactive)
CNC1=C([N+](=O)[O-])CC([N+](=O)[O-])=C(N2CCNCC2)N1C	1.39% (inactive)
Cc1nn(Cc2ccccc2)c(Cl)c1C(=O)OCC(=O)NC(=O)NC12CC3CC(CC(C3)C1)C2	3.45% (inactive)
Cc1c2ccccc2nc2ccccc12	21.6% (inactive)
CC1CCc2nc3ccccc3c(C(=O)OCC(=O)NC3CCS(=O)(=O)C3)c2C1 (stereo not given)	9.92% (inactive)
